# Inconclusive results are not listed. Entries that show only a call come without a potency. Unmarked numbers belong to inactive results. Calls of active or inactive are those of the source. Calls come from the whole dose curve; as a rule, active = well fitted cell-killing curve with a large enough effect; inconclusive = small, poorly fitted or top-dose-only effect, or effect the other way; inactive = no such curve, though single readings can be large or run the other way.
# Assays:
# [1] = Viability qHTS for spleen associated tyrosine kinase inhibitor (SYKi) naive MV4-11 cells (AID 1963823); note: nearly all actives have a fitted effect of over 40% in size
# Outline: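 CellTiter-Glo luminescence, 10 min room-temperature incubation, gave viability. Cells: naive MV4-11 (500/well), treated 72 hr at 37 C, 5% CO2.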
# [2] = Viability qHTS for spleen associated tyrosine kinase inhibitor (SYKi) drug resistant MV4-11 cells (AID 1963824); note: nearly all actives have a fitted effect of over 35% in size
# Outline: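 SYK inhibitor-resistant MV4-11 AML cells, 500 per well, added to predispensed compounds and incubated 72 hr at 37 C, 5% CO2. Viability measured by CellTiter-Glo luminescence after 10 min at room temperature.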
# Potency is the fitted concentration of half-maximal effect.
Compound,Potency [1],Potency [2],viability (% of control) [1],"viability, % of control [2]"
CN1CCN(Cc2ccc(NC(=O)Cc3ccc(Oc4cc(NC(=O)C5CC5)ncn4)cc3)cc2C(F)(F)F)CC1,inactive,inactive,–,–
COC(=O)C1=CO[C@@H](O[C@@H]2O[C@H](CO)[C@@H](O)[C@H](O)[C@H]2O)[C@@H]2[C@@H](C)[C@@H](OC(=O)/C=C/c3ccccc3)[C@@H](O)[C@H]12,inactive,inactive,–,–
CCC(O)C(C)C1CCC(C(C)C(=O)O)O1 (stereo unspecified),inactive,inactive,–,–
CC1=C(C(=O)OC2OC(COC3OC(CO)C(O)C(O)C3O)C(O)C(O)C2O)C(C)(C)CCC1 (stereo unspecified),inactive,inactive,–,–
CN(C)c1nc2c(Br)c(Br)c(Br)c(Br)c2[nH]1,11.6 µM (active),8.2 µM (active),–,–
CC(C)=CCC/C(C)=C/CO[C@@H]1O[C@H](CO[C@@H]2O[C@@H](CO)[C@H](O)[C@H]2O)[C@@H](O)[C@H](O)[C@H]1O,inactive,inactive,–,–
CN(C)CC/C=C1\c2ccccc2COc2ccccc21,inactive,inactive,–,–
C=C1CCC2C(C)(C(=O)OC)CCCC2(C)C1CCC(C)CC(=O)O (stereo unspecified),inactive,inactive,–,–
COc1cc(/C=C/CO)cc(OC)c1O[C@@H]1O[C@H](CO[C@@H]2O[C@H](CO)[C@@H](O)[C@H](O)[C@H]2O)[C@@H](O)[C@H](O)[C@H]1O,inactive,inactive,–,–
O=C(Nc1ccc(CN2CCOCC2)cc1)c1ccc(-c2cccc(Cl)c2)o1,8.2 µM (active),9.2 µM (active),–,–
C[C@@H]1O[C@@H](O[C@H]2[C@H](OC(=O)[C@]34CCC(C)(C)C[C@H]3C3=CCC5[C@@]6(C)CC[C@H](O[C@@H]7O[C@H](CO[C@@H]8OC[C@H](O)[C@H](O)[C@H]8O)[C@@H](O)[C@H](O)[C@H]7O)C(C)(C)C6CC[C@@]5(C)[C@]3(C)C[C@H]4O)OC[C@@H](O)[C@@H]2O)[C@H](O)[C@H](O)[C@H]1O[C@@H]1OC[C@H](O)[C@H](O[C@@H]2OC[C@@H](O)[C@H](O)[C@H]2O)[C@H]1O (stereo partly specified),–,–,84.1% [at 9.25 µM],84.6% [at 9.25 µM]
COc1cc(O)c2c(c1Cl)CC(C)OC2=O (stereo unspecified),inactive,inactive,–,–
COc1ccc(C2=NC(c3ccc(Cl)cc3)C(c3ccc(Cl)cc3)N2C(=O)N2CCNC(=O)C2)c(OC(C)C)c1 (stereo unspecified),16.4 µM (active),18.4 µM (active),–,–
CC1(CCOC2OC(CO)C(O)C(O)C2O)CCC23OC2(C1)C(O)CC1C(C)(C(=O)O)CCCC13C (stereo unspecified),inactive,inactive,–,–
C[C@@H]1O[C@@H](O[C@H]2[C@H](OC(=O)[C@]34CCC(C)(C)C[C@H]3C3=CCC5[C@@]6(C)CC[C@H](O[C@@H]7O[C@H](CO[C@@H]8OC[C@H](O)[C@H](O)[C@H]8O)[C@@H](O)[C@H](O)[C@H]7O)C(C)(C)C6CC[C@@]5(C)[C@]3(C)C[C@H]4O)OC[C@@H](O)[C@@H]2O)[C@H](O)[C@H](O[C@@H]2OC[C@](O)(CO)[C@H]2O)[C@H]1O[C@@H]1OC[C@H](O)[C@H](O[C@@H]2OC[C@@H](O)[C@H](O)[C@H]2O)[C@H]1O (stereo partly specified),–,–,88.4% [at 9.25 µM],88.4% [at 9.25 µM]
CCOC(=O)c1cnc2ccc(-c3cncc(NS(=O)(=O)c4ccccc4)c3)cn12,0.326 µM (active),0.231 µM (active),–,–
OCC1OC(Oc2cc(O)cc(/C=C/c3ccc(O)cc3)c2)C(O)C(O)C1O (stereo unspecified),inactive,inactive,–,–
O=C(O)Cc1cn(C2OCC(O)C(O)C2O[C@@H]2O[C@H](CO)[C@@H](O)[C@H](O)[C@H]2O)c2ccccc12 (stereo partly specified),inactive,inactive,–,–
Oc1cccc(-c2c3nc(c(-c4cccc(O)c4)c4ccc([nH]4)c(-c4cccc(O)c4)c4nc(c(-c5cccc(O)c5)c5ccc2[nH]5)CC4)C=C3)c1,16.8 µM (active),18.8 µM (active),–,–
CC1(CO)CCCC2(C)C1C(OC(=O)c1ccccc1)CC1C(=O)OCC12O (stereo unspecified),inactive,inactive,–,–
C/C=C/C=C/C=C/C(=O)O[C@@H]1C=C(CO)C(O)(C(=O)O)[C@@]2(C)CCCC(C)(C)[C@H]12 (stereo partly specified),inactive,inactive,–,–
C=C(C)C(=O)O[C@H]1[C@H]2C(=C)C(=O)O[C@@H]2/C=C(\CO)CC/C=C(/C=O)[C@@H]1O,10.1 µM (active),9.04 µM (active),–,–
Cc1ccc(C)c(NS(=O)(=O)c2cc(C(=O)Nc3ccccc3-c3ccccc3)ccc2C)c1,23.1 µM (active),16.4 µM (active),–,–

# Source: PubChem BioAssay (NCATS)
